{
  "source": "PubChem BioAssay (NCI)",
  "note": "About 83,000 compounds went through this panel and 20% of them were active in at least one assay; those are over-represented in the sample as a whole.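 Single-dose data. Exposure time 48 hours. Values below 10 considered active.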 Calls of active or inactive are those of the source.",
  "data": [
    {"test_system": "NCI-H226 lung", "experiment": "NCI-60 one-dose screen, 48 h (100 = growth as untreated, 0 = no growth, -100 = all killed)", "settings": "10 µM", "values": [
      {"smiles": "O=[N+]([O-])C1CC2C=CC1C2", "note": "(centres undefined)", "growth": "94.9% (inactive)"},
      {"smiles": "COc1ccc(C2CC(c3ccc(-c4ccccc4)cc3)=NN2c2ccc(S(N)(=O)=O)cc2)cc1", "note": "(centres undefined)", "growth": "74.9% (inactive)"},
      {"smiles": "O=C(Nc1cccc(F)c1)Nc1cccc(Cl)c1", "growth": "102% (inactive)"},
      {"smiles": "COc1cc(/C=C2\\C(=O)Nc3cc(C)c(O)cc32)cc(OC)c1OC", "growth": "79.8% (inactive)"},
      {"smiles": "COC(=O)c1ccc(Cn2ccc(=O)[nH]c2=O)cc1", "growth": "103% (inactive)"},
      {"smiles": "Nc1nc2c(ncn2C2OC3COP(=O)(O)OC4C(COP(=O)(O)OC2C3O)OC(n2cnc3c(N)ncnc32)C4O)c(=O)[nH]1", "note": "(centres undefined)", "growth": "75.6% (inactive)"},
      {"smiles": "COc1cccc(C(=O)NNc2nc(N3CCN(C4CCCCC4)CC3)nc(N3CCN(C(c4ccccc4)c4ccccc4)CC3)n2)c1", "growth": "73.7% (inactive)"},
      {"smiles": "O=C(CCCC(=O)N/N=C/c1cc(Cl)ccc1O)N/N=C\\c1cc(Cl)ccc1O", "growth": "40.7% (inactive)"},
      {"smiles": "COc1ccc2nc(/C=C/c3ccc(N(C)C)cc3)sc2c1", "growth": "99.5% (inactive)"},
      {"smiles": "O=c1cc(CSc2nnc(-c3ccccc3)n2-c2ccc(F)cc2)c2ccc3ccccc3c2o1", "growth": "81.4% (inactive)"},
      {"smiles": "O=C(O)CCCCSCCCCC(=O)O", "growth": "93.4% (inactive)"},
      {"smiles": "C#C[C@]1(O)CC[C@H]2[C@@H]3CC[C@H]4CC(F)(F)CC[C@]4(C)[C@H]3CC[C@@]21C", "growth": "90.4% (inactive)"},
      {"smiles": "O=C(OCC1OC(n2cc(C(F)(F)F)c(=O)[nH]c2=O)CC1OC(=O)c1ccc([N+](=O)[O-])cc1)c1ccc([N+](=O)[O-])cc1", "note": "(centres undefined)", "growth": "72.5% (inactive)"},
      {"smiles": "COC(=O)c1cnc2c(c1)Oc1ccc(Cl)cc1-c1cc(C)nn1-2", "growth": "66.3% (inactive)"}
    ]}
  ]
}
